HP1b chromo inh = inhibitors of HP1-beta chromodomain binding to methylated histone tails | P83916 | AlphaScreen HP1-beta / biotin-H3K9me3 peptide binding | Potency, µM (highest dose often 114 µM), without a hit: at the top dose activity change, negative = inhibition, usual class: inhibitors | hit rate 0.56% among 390,000 | AID 540317; also: nearly all actives have a fitted effect of over 70% in size
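HP1-beta protein (50 nM final) preincubated 30 min at room temperature with biotinylated H3(1-18)K9me3 peptide (50 nM) in PBS pH 7.4, 0.01% Tween-20, then compound added for 30 min. AlphaScreen streptavidin donor/nickel chelate acceptor beads (10 ug/mL final), 30 min dark, luminescence read.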
12-LOX inh = blocks human arachidonate 12S-lipoxygenase. P18054. purified 12hLO, xylenol orange hydroperoxide absorbance. Potency, µM (doses to about 108 µM), for inactives: at the top dose activity change, negative = inhibition, usual class: inhibitors. hit rate 1.1% among 580,000; also: % is scaled to controls: 0 for no effect and ±100 for the full control effect
Target sequence (P18054 whole entry, looked up): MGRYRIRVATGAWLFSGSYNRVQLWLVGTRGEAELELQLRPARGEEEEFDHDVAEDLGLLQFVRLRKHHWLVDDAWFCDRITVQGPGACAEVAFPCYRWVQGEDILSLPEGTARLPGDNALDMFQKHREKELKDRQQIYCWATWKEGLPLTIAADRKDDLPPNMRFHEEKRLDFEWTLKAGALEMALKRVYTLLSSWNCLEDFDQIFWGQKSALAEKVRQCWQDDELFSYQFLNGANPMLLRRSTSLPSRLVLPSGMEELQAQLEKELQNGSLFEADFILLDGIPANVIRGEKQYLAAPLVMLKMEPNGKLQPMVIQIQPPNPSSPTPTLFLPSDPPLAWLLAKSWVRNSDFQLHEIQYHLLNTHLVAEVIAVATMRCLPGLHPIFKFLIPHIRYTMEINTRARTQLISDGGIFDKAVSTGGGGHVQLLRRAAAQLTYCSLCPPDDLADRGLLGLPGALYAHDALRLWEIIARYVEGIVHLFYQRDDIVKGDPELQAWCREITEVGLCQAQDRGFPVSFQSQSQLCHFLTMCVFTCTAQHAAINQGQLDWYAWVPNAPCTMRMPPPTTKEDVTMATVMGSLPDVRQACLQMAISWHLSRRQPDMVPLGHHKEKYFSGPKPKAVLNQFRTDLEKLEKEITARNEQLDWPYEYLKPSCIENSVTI
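Purified human 12hLO at 150 nM in 25 mM Hepes, 0.01% Triton X-100, pH 7.0, preincubated 15 min at room temperature with compound. Reaction started with 40 uM arachidonic acid, 30 min at room temperature. Hydroperoxide measured by Fe-xylenol orange, 573/405 nm absorbance ratio.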
Sfp PPTase inh = blocks B. subtilis Sfp PPTase activity | AID 1490 | Biochemical Sfp PPTase activity, qHTS | Q9F4F7 | hit rate 3.5% among 310,000 | Potency, µM, for inactives: largest response in the series, negative = inhibition, most hits filed as inhibitors;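 also: the enzyme is Sfp with the accession as filed and its product quenches rhodamine fluorescence; 0% = enzyme reaction without inhibitor and -100% = no enzyme wells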
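Fluorescence-quenching assay: 15 nM Sfp-PPTase preincubated 15 min at room temperature with compound, then 5 uM rhodamine-CoA and 12.5 uM BHQ-2-labelled YbbR peptide added. Fluorescence (ex 525/em 598 nm) read at start and after 30 min; difference gives rate.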
BAZ2B block = BAZ2B (human) inhibition; Q9UIF8; AlphaScreen BAZ2B-H3K14Ac peptide displacement; hit rate 4.4% among 360,000; Potency, µM (doses to about 114 µM), inactives show at the highest dose activity change, negative = inhibition, actives largely listed as inhibitors; also: % is scaled to controls: 0 for no effect and ±100 for the full control effect; nearly all actives have a fitted effect of over 60% in size
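Inhibition is scored as reduced AlphaScreen emission. The BAZ2B/b-H3(5-23)K14Ac complex (50 nM each) in PBS pH 7.4, 0.01% Tween-20 meets compound (up to 110 uM) for 30 min at RT before bead addition.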
JMJD2A Tudor inh = JMJD2A Tudor domain (human) inhibition | O75164 | AlphaScreen JMJD2A-Tudor / H3K4me3 peptide binding | Potency, µM (doses to about 114 µM), for inactives: at the top dose activity change, negative = inhibition, most hits filed as inhibitors | hit rate 4.4% among 390,000 | AID 504339; also: % is scaled to controls: 0 for no effect and ±100 for the full control effect; nearly all actives have a fitted effect of over 50% in size
G9a block = G9a (human) methyltransferase inhibition. G9a H3K9 monomethylation, AlphaScreen, 2 h. Potency, µM (series often up to 102 µM), without a hit: top-dose activity, negative = inhibition, most hits filed as inhibitors. hit rate 8.8% among 350,000. AID 504332; also: % is scaled to controls: 0 for no effect and ±100 for the full control effect; nearly all actives have a fitted effect of over 75% in size
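Signal arises when biotinylated H3K9 peptide, once monomethylated, bridges streptavidin donor and antibody-captured acceptor beads. Enzyme at 20 nM was preincubated 15 min with test compounds; peptide 500 nM and SAM 20 uM then reacted for 2 h.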
An asterisk follows results filed as active; ? = inconclusive; / = no result shown; [ ] = remark or other dose. A selection: hits, their analogues and other compounds. The true share with any hit is near 8.7%. Calls follow the shape of the dose curve; as a rule, active = well fitted curve in the direction sought with a large enough effect; inconclusive = small, poorly fitted or top-dose-only effect, or another doubt; inactive = no such curve, though single readings can be large; an effect the other way counts as inactive or inconclusive. Potency is read from the fitted curve at half-maximal effect.

SMILES	HP1b chromo inh	12-LOX inh	Sfp PPTase inh	BAZ2B block	JMJD2A Tudor inh	G9a block
CCC(=O)Oc1c(Sc2ccc(C)cc2)c(C)nn1-c1ccccc1	49%	?	/	10%	-13%	10µM*
COc1ccc(OC)c(/C(C)=N/Nc2ccc(C(=O)O)cc2)c1	27%	-20%	-5%	-22%	-7%	14µM*
CC(=O)c1c2ccccc2cc2ccccc12	/	-30%	/	/	/	/
CC(C)COc1cccc(N)c1	/	-34%	/	/	/	/
O=C(CN1CCOCC1)N/N=C/c1ccco1	44%	6%	10%	2%	-8%	-38%
N#C/C(=C/C1=Cc2cc(Cl)ccc2OC1)c1nc2ccccc2[nH]1	/	16µM*	/	/	/	/
CC(C)c1ccc(CC(=O)N2CCCc3ncc(C(=O)N4CCCC[C@@H]4Cc4ccccc4)cc32)cc1	/	8%	/	/	/	/
CN(CC(=O)Nc1ccc(N2CCOCC2)cc1)C(=O)CCCOc1ccc(Cl)cc1Cl	5%	-16%	/	?	-29%	20µM*
CCc1cc(-c2[nH]ncc2-c2ccc(OC)cc2)c(O)cc1O	-14%	?	16%	?	?	12%[2.33 µM]
COc1cccc(NC(=O)[C@H](C)NC(=O)N2CCn3c2nc2ccccc23)c1	42%	0%	3%	?	-9%	63%
N#Cc1nc(Cc2cccc3ccccc23)oc1NCCCN1CCOCC1	-10%	11%	0%	?	-33%	50µM*
Cc1cc2cc(CNC(=O)c3cccs3)ccc2n1C	-15%	?	45µM*	50µM*	?	50µM*
C=CCc1ccccc1OCC(=O)OCCNC(=O)c1cccnc1	37%	40µM*	?	?	?	?
N#C/C(=C\c1ccc(O)c(Cl)c1)c1nc2ccccc2[nH]1	/	-4%	/	/	/	/
FC(F)(F)c1ccc2c(c1)n(Cc1ccccc1)c1[n+]2CCCCC1	9%	?	-38%	?	?	28µM*
CCOC(=O)c1c(C)[nH]c(O)c1C=Nc1ccccc1	-17%	-25%	?	50µM*	?	1%
CCN(CC)S(=O)(=O)c1cccc(NC(=O)CN(C)Cc2cccc(OC)c2)c1	22µM*	?	89µM*	50µM*	1.6µM*	-115%[12.7 µM]
Cc1ncc(S(C)(=O)=O)c(N2CC(N3CCCCC3C)C2)n1 (configuration not stated)	/	8%	/	/	/	/
Cc1ccc(C2c3cccn3CCN2S(=O)(=O)c2ccc([N+](=O)[O-])cc2)cc1 (configuration not stated)	?	-28%	/	7.1µM*	?	14µM*
Fc1ccc(NC(=S)NCc2ccccc2)cc1	34%	17%	16%	11%	-5%	57%
COCC(=O)N1CCN(c2oc(-c3ccc(C)cc3)nc2S(=O)(=O)c2ccccc2)CC1	/	-72%	/	/	/	/
COCCOC(=O)/C(C#N)=C/c1cn(Cc2ccccc2)nc1-c1cccnc1	16%	-19%	10%	79µM*	35µM*	?
CCOc1ccc(CCNC(=O)C2CCN(S(=O)(=O)CC)CC2)cc1OCC	19%	17%	18%	4%	-9%	32%[12.7 µM]
Cc1occc1-c1nnc(SCCCC(=O)c2ccc(F)cc2)n1C	7%	-24%	50µM*	?	-29%	50µM*
CC(=O)N/N=C(\N)c1nonc1N	28%	201%	89µM*	-5%	?	/
SMILES	HP1b chromo inh	12-LOX inh	Sfp PPTase inh	BAZ2B block	JMJD2A Tudor inh	G9a block
CC(C)C[C@@H]1NC(=O)[C@H](CO)NC(=O)c2cc([N+](=O)[O-])cc(I)c2OCC[C@@H](C(N)=O)NC1=O	28%	/	33%	-32%	-9%	40µM*
Cc1cccc(CC(=O)N2CCC(n3cc(-c4nc(-c5ccccc5)no4)nn3)CC2)c1	/	10%	/	/	/	/
COc1cc(C(C)=O)ccc1OS(=O)(=O)c1ccc2c(c1)CCCC2	/	-2%	/	/	/	/
COC(=O)c1[nH]c2ccccc2c1NC(=O)CN1CCN(Cc2ccc3c(c2)OCO3)CC1	1%	-12%	4%	-29%	79µM*	?
Cn1nc(-c2ccc(Cl)cc2)c2cc(C(=O)NCCN3CCOCC3)sc21	16%	-4%	-1%	9%	-18%	71µM*
O=C1CS/C(=N\NC(=O)c2ccccc2)N1	31%	16%	-11%	-36%	?	2.5µM*
COC(=O)C(=Cc1ccc(-c2ccsc2C(=O)OC)o1)C(=O)OC	35%	-11%	-3%	-2%	-16%	-3%
CN(C)c1ccc(CNC(=O)c2ccc(CNc3c(N4CCCCC4)c(=O)c3=O)cc2)cc1	7%	9%[57.4 µM]	5%	-9%	?	45µM*
O=C(COC(=O)c1cc([N+](=O)[O-])ccc1NCCO)Nc1cccc(S(=O)(=O)N2CCCC2)c1	-19%	-7%	/	-7%	?	45µM*
O=C(CCC(=O)c1ccc2c(c1)OCCCO2)NC1CCCCCC1	/	-7%	/	/	/	/
O=C(c1ccc2c(c1)N(Cc1cccc(F)c1)C(=O)c1ccccc1S2)N1CCOCC1	17%	?	/	-24%	-25%	-6%[59 µM]
CCCNC(=O)CC1CCCN(c2cnn(C)c(=O)c2)C1 (configuration not stated)	/	13%	/	/	/	/
CCCCCCC1CCC(C(=O)Oc2ccc(OCC)cc2)CC1 (configuration not stated)	/	-7%	/	/	/	/
CCCC1c2ccc(C)n2CCN1C(=O)Nc1ccccc1Cl (configuration not stated)	-8%	98%	10%	-6%	-26%	-10%[59 µM]
CC(C)CNc1nc(C(=O)Nc2nnc(C(C)C)s2)cs1	/	5%	/	/	/	/
Cc1ncoc1C(=O)N1CCCCCCNC(=O)CC1	/	45%	/	/	/	/
O=C(CCCc1nc2ccccc2o1)NCc1ccccc1Cl	/	24%	/	/	/	/
CCOc1ccccc1NC(=O)c1ccc2c(c1)C(=O)N(CC(C)C)C2=O	15%	?	7%	0%	-10%	48%
COc1ccc(C2=NS(=O)(=O)N(C)C(C(=O)Nc3ccc4c(c3)OCO4)=C2)cc1OC	-7%	3%	10%	?	?	35µM*
